PubChem BioAssay
Activity calls are given as the source filed them.

How the values were obtained:
[1] = binders of probe aFSTL3 on microarray, primary screen, stem cell growth factor project, biochemical, small-molecule microarray, fluorescence 635/667 (AID 1064); details: higher = more signal;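 note: measures binding of the biotinylated anti-FSTL3 antibody to printed compounds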
[2] = binders from COS7 lysate, DM2A8 probe, primary screen, torsin A project, cell lysate, small-molecule microarray, fluorescence 635/667 (AID 1065); details: higher = more signal, COS7 lysate expressing mutant human TOR1A
[3] = binders of probe aFGF2 on microarray, primary screen, stem cell growth factor project, biochemical, small-molecule microarray, fluorescence 635/667 (AID 1067); details: higher = more signal;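 note: measures binding of biotinylated aFGF2 protein to printed compounds on slides; z-score merges feature fluorescence and signal-to-noise across triplicate slides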
[4] = binders of probe aFGF10 on microarray, primary screen, stem cell growth factor project, biochemical, small-molecule microarray, fluorescence 635/667 (AID 1071); details: higher = more signal;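 note: score merges 667 nm spot intensity and signal to noise from triplicate slides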
[5] = biological target: Neurogenic locus notch homolog protein 2 (Homo sapiens) (UniProt Q04721); experiment: Notch2 binders on small-molecule microarrays, primary screen, biochemical, small-molecule microarray, 635 nm fluorescence, stem cell growth factors (AID 1073); details: Notch2 binding, higher = more signal
Sequence of Neurogenic locus notch homolog protein 2 (Homo sapiens) (Q04721 whole entry, looked up, canonical isoform): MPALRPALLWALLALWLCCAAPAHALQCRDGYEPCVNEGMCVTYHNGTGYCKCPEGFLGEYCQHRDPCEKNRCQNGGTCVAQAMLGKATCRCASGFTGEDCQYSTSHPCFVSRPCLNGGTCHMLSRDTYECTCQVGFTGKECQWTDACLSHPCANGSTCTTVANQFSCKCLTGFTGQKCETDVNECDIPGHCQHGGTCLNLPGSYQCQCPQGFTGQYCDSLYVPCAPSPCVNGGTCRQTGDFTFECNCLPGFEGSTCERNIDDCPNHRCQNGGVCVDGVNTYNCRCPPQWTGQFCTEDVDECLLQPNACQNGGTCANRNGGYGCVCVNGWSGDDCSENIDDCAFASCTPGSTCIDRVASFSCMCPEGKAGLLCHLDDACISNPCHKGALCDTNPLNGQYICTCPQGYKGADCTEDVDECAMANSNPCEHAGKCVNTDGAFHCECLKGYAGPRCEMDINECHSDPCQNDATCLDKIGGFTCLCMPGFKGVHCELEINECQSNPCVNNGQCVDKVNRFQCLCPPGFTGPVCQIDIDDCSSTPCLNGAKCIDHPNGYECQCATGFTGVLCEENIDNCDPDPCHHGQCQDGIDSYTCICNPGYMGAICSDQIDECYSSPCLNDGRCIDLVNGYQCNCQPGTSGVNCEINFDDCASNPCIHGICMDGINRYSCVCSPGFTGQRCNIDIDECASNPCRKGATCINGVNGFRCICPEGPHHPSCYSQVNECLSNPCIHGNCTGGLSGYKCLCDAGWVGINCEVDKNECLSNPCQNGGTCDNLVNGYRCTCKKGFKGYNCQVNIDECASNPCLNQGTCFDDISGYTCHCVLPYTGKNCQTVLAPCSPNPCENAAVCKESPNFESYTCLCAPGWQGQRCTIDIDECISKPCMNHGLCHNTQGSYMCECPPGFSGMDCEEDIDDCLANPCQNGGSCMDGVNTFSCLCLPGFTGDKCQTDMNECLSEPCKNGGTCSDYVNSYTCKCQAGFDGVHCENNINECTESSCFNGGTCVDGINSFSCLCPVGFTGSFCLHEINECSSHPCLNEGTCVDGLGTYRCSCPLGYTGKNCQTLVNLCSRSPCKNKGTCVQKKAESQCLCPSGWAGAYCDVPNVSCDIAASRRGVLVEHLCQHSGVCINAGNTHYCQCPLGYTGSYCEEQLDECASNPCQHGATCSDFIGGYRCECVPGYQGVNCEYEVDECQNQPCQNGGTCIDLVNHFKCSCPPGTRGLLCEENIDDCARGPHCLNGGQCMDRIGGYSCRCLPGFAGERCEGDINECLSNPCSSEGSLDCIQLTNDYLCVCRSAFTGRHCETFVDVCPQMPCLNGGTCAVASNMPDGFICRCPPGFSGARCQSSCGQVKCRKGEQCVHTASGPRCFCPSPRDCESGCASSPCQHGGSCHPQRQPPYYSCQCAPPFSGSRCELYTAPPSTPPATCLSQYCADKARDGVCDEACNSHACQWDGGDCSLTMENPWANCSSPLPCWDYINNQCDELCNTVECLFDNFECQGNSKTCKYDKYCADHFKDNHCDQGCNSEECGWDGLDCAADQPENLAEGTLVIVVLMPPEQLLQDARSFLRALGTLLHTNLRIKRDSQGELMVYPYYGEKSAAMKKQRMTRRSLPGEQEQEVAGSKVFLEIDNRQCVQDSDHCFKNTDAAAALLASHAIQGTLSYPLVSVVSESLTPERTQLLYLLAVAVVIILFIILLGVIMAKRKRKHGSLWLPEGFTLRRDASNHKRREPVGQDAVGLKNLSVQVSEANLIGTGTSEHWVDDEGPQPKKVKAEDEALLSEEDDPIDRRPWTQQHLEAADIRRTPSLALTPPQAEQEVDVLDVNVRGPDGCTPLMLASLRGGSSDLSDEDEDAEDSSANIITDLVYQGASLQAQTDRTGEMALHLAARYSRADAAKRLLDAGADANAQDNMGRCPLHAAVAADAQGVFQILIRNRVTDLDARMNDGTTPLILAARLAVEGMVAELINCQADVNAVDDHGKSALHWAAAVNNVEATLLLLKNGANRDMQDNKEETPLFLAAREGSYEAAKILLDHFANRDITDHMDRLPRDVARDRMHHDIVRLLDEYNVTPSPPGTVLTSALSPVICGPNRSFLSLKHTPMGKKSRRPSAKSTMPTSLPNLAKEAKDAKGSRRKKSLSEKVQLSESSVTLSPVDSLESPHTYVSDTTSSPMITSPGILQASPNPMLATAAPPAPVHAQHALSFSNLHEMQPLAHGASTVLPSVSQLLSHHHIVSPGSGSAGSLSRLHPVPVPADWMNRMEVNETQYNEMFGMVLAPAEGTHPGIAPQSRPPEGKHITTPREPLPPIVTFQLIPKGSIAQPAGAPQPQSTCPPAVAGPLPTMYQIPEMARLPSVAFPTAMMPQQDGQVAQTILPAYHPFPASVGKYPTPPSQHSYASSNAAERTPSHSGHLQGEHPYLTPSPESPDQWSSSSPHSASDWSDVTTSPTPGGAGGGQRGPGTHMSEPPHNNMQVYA

[6] = biological target: Pro-neuregulin-1, membrane-bound isoform (Homo sapiens) (UniProt Q02297); experiment: NRG1 binders on small-molecule microarrays, primary screen, psychiatric disease protein project, biochemical, small-molecule microarray, fluorescence 635/667 (AID 1075); details: NRG1 binding, 635 nm fluorescence, higher = more signal;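 note: score combines 667 nm spot fluorescence with signal to noise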
Sequence of Pro-neuregulin-1, membrane-bound isoform (Homo sapiens) (Q02297 whole entry, looked up, the tested form may be a part, canonical isoform): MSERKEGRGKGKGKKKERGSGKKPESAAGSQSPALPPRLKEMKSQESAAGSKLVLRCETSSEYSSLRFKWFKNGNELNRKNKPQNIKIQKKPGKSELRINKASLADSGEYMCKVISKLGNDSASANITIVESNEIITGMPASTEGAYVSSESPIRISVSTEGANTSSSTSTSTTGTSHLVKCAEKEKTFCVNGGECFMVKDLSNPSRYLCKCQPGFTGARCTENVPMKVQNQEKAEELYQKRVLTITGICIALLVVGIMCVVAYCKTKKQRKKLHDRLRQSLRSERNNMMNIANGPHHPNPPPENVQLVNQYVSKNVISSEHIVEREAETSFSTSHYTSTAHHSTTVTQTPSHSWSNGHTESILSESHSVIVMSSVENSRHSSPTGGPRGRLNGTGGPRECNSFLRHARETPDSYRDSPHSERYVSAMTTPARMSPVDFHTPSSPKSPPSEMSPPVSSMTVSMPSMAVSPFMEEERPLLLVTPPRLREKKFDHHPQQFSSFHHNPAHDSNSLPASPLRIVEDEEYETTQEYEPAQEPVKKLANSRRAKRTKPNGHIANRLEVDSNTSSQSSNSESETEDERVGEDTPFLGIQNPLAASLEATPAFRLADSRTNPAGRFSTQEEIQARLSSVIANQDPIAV

[7] = system: Neuregulin-1 EGF-like domain; experiment: binders of neuregulin-1 EGF-like domain, primary screen, biochemical, small-molecule microarray, 635 nm fluorescence (AID 1081); details: small-molecule microarray binding, higher = more signal;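 note: binding of the protein to compounds printed on small-molecule microarray slides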
[8] = FRG1 promoter luciferase signal modulators, primary screen, FRG1 inhibition for FSHD, cell-based, C2C12 myotubes, firefly/Renilla luciferase, luminescence (AID 1084); details: higher = more signal, called active from +8 up or from −8 down
[9] = binders of probe aFST on microarray, primary screen, stem cell growth factor project, biochemical, small-molecule microarray, fluorescence 635/667 (AID 1086); details: higher = more signal;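 note: score merges 667 nm fluorescence with signal-to-noise of each printed compound spot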
[10] = binders of probe aHhip on microarray, primary screen, stem cell growth factor project, biochemical, small-molecule microarray, fluorescence 635/667 (AID 1087); details: higher = more signal;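 note: score merges spot fluorescence at 667nm with spot signal to noise ratio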
[11] = system: PRMT1 (protein arginine N-methyltransferase 1); experiment: PRMT1 binders on small-molecule microarrays, primary screen, biochemical, small-molecule microarray, 635 nm fluorescence (AID 1088); details: small-molecule microarray binding, higher = more signal;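 note: binding of Prmt1 protein to compounds spotted on small-molecule microarray slides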
[12] = yeast growth modulation, basal conditions, primary screen, YJM789 clinical isolate, OD600, 24 h (AID 1089);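 note: growth of clinical yeast isolate S. cerevisiae YJM 789 seeded 1000 cells per well; test concentration not given here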; details: S. cerevisiae YJM789 growth, higher = more signal, called active from +8 up or from −8 down
[13] = fission yeast growth modulation, primary screen, strain 972, OD600, 24 h, no modulator (AID 1090);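 note: basal condition with compound alone and no growth modifier present; test concentration not given here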; details: S. pombe 972 growth, higher = more signal, called active from +8 up or from −8 down
[14] = S. cerevisiae growth modulation with rapamycin, primary screen, strain BY4716, OD600, 96 h (AID 1091); details: higher = more signal, called active from +8 up or from −8 down; note: test concentration not given here
[15] = biological target: Torsin-1A-interacting protein 2 (Homo sapiens) (UniProt Q8NFQ8); experiment: LULL1 binders on small-molecule microarray, primary screen, cell lysate, human LULL1 lysate, 635/667 nm fluorescence (AID 1092); details: hLULL1 lysate binding, 635 nm fluorescence, higher = more signal;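 note: probe is lysate of COS7 cells overexpressing human LULL1; score merges per-feature 667 nm fluorescence with signal-to-noise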
Sequence of Torsin-1A-interacting protein 2 (Homo sapiens) (Q8NFQ8 whole entry, looked up): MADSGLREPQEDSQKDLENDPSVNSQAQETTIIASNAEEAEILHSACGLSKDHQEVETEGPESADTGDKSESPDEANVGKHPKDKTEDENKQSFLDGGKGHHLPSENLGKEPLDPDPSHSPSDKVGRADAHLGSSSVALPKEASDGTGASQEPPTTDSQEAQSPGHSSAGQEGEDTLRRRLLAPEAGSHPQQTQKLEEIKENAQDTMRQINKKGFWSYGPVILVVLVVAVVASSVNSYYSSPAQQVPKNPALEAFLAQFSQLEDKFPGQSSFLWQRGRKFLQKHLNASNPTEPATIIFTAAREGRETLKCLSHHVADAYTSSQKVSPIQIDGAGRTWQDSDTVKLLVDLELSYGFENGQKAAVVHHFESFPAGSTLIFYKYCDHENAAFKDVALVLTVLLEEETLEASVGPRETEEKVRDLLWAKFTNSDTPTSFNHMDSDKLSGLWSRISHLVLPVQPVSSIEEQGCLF

[16] = E. coli growth modulation, two-sided OD650, primary screen, E. coli filamentation project, strain DRC41, 24 h (AID 1093); details: OD650, 24 h, higher = more signal, called active from +8 up or from −8 down;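 note: MC1000 strain lacking acrAB efflux and sulA so SOS filamentation is blocked; test concentration not given here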
[17] = small-molecule microarray binders of probe aLefty2, primary screen, biochemical, biotinylated probe, 635/667 nm fluorescence (AID 1094); details: higher = more signal;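 note: score merges spot fluorescence near 667 nm with spot signal-to-noise ratio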
[18] = system: Noggin (protein binding on small-molecule microarray); experiment: Noggin binders on small-molecule microarray, primary screen, biochemical, 635/667 nm fluorescence (AID 1095); details: 635 nm fluorescence, higher = more signal;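 note: score merges 667 nm feature fluorescence with signal to noise over triplicate slides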
[19] = biological target: Neurogenic locus notch homolog protein 3 (Homo sapiens) (UniProt Q9UM47); experiment: NOTCH3 binders on small-molecule microarray, primary screen, biochemical, 635/667 nm fluorescence (AID 1096); details: NOTCH3 binding, 635 nm fluorescence, higher = more signal
[20] = small-molecule microarray binders of probe aEGFR, primary screen, biochemical, biotinylated probe, 635/667 nm fluorescence (AID 1097); details: higher = more signal;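 note: probe is a biotinylated anti-EGFR antibody binding compounds printed on slides; score combines fluorescence near 667 nm and signal to noise of each spot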

Structure (SMILES) | composite z-score [1] | composite z-score [2] | composite z-score [3] | composite z-score [4] | composite z-score [5] | composite z-score [6] | composite z-score [7] | z-score [8] | composite z-score [9] | composite z-score [10] | composite z-score [11] | z-score [12] | z-score [13] | z-score [14] | composite z-score [15] | z-score [16] | composite z-score [17] | composite z-score [18] | composite z-score [19] | composite z-score [20]
O=C1c2ccccc2[C@](Cc2ccccc2I)(C(=O)NC2CC2)[C@H](c2ccc(CO)cc2)N1Cc1ccccc1Cl | 0.558 | 0.478 | 0.221 | 0.487 | 1.23 | 1.36 | 1.27 | -2.71 (inactive) | 0.496 | -0.105 | 1.36 | 0.07 (inactive) | 0.376 (inactive) | 1.57 (inactive) | 1.91 | -1.02 (inactive) | 0.349 | 1.53 | 0.856 | 0.178
[N-]=[N+]=NCc1ccccc1C[C@]1(C(=O)NCCN2CCOCC2)N=C(c2ccc(OCCCO)cc2)O[C@H]1c1ccccc1 | 0.081 | 0.205 | -0.0085 | 0.713 | 0.0617 | 1.32 | 1.26 | -0.849 (inactive) | 0.632 | -0.0296 | 1.54 | -2.01 (inactive) | -0.85 (inactive) | -2.06 (inactive) | 3.22 | 0.677 (inactive) | -0.0519 | 1.88 | 0.626 | -0.0382
CC(C)NC(=O)[C@@H]1c2ccccc2C(=O)N(Cc2cc(C(F)(F)F)cc(C(F)(F)F)c2)[C@H]1c1ccc(CO)cc1 | 0.27 | 0.255 | 0.0032 | -0.0264 | 0.805 | 0.104 | 0.663 | 0.306 (inactive) | 0.619 | 0.0596 | 1.46 | -0.245 (inactive) | -0.593 (inactive) | -0.517 (inactive) | 2.4 | -0.216 (inactive) | -0.0107 | 0.598 | 1.04 | -0.0248
CCCCC(O)C1C=CC2C(=O)N(Cc3ccccc3)C(=O)C2N1n1cnnc1 (stereo not given) | -0.246 | 0.095 | 0.0311 | 0.22 | 0.225 | 1.1 | 1.08 | 0.2 (inactive) | 0.437 | 0.312 | 0.623 | -0.28 (inactive) | 0.653 (inactive) | -0.335 (inactive) | 2.57 | -0.981 (inactive) | -0.103 | 0.159 | 0.62 | 0.035
Cc1ccc(C(C)CC(O)C2C=CC3C(=O)N(Cc4ccccc4)C(=O)C3N2n2cnnc2)o1 (stereo not given) | 1.67 | 0.46 | 0.522 | 0.703 | 1.29 | 0.907 | 1.44 | 0.386 (inactive) | 2.16 | 0.488 | 1.49 | -3.19 (inactive) | -2.84 (inactive) | -0.829 (inactive) | 2.51 | -1.56 (inactive) | 1.1 | 0.0433 | 1.09 | 0.778
O=C1O[C@H](c2ccccc2)[C@H](c2ccccc2)N2[C@H]1[C@@H](C(=O)N1CCCCCCC1)[C@]1(C(=O)Nc3ccccc31)[C@H]2c1ccc(O)cc1 | 4.2 | 2.71 | 1.1 | 1.61 | 1.83 | 2.55 | 1.37 | 0.168 (inactive) | 3.92 | 4.73 | 1.55 | 0.532 (inactive) | 0.556 (inactive) | 0.874 (inactive) | 4.82 | 0.248 (inactive) | 2.02 | 2.26 | 1.01 | 1.5
CN(C)CCCCNC(=O)[C@H]1C[C@H]2C(=O)N[C@@H](CCCC[N+](C)(C)C)C(=O)N2[C@H]1c1cccc(OCCO)c1 | -0.235 | 1.09 | -0.116 | -0.0012 | -0.606 | 0.417 | 1.26 | 2.9 (inactive) | -0.268 | -0.0994 | 1.53 | -0.359 (inactive) | 0.276 (inactive) | -0.702 (inactive) | 2.05 | 0.305 (inactive) | -0.204 | 1.35 | 0.907 | -0.0733
C=C(/C(=C/C[C@@H](OC(C)=O)c1ccccc1OCCO)c1cnc2ccccc2c1)C(C)C | -0.0572 | 1.23 | -0.166 | 0.758 | 1.13 | 0.179 | 0.911 | -0.698 (inactive) | 0.0287 | -0.344 | 1.4 | -0.37 (inactive) | -1.11 (inactive) | -0.449 (inactive) | 0.885 | 0.575 (inactive) | -0.178 | 1.2 | 0.646 | -0.0439
COC(=O)c1c(CC[C@@H](CO)NC(=O)N[C@@H](C)Cn2cc(C3(O)CCCC3)nn2)oc(C(C)=O)c1C(=O)OC | -0.36 | 0.715 | -0.154 | 0.143 | 0.263 | 0.974 | 1.02 | 0.533 (inactive) | 0.517 | 0.0002 | 0.913 | 0.009 (inactive) | -1.03 (inactive) | -0.117 (inactive) | 2 | -0.159 (inactive) | -0.0126 | 0.555 | 0.634 | -0.0237
COCCOC(=O)N1C(=O)[C@@]2(c3cc(C#CCCO)ccc31)[C@H](C(=O)NC[C@H](O)c1ccccc1)[C@H]1C(=O)O[C@H](c3ccccc3)[C@H](c3ccccc3)N1[C@@H]2c1ccccc1OCCO | -0.0841 | 0.284 | -0.0048 | 0.486 | 1.48 | 0.96 | 1.31 | -0.154 (inactive) | 0.62 | -0.0994 | 1.53 | 1.06 (inactive) | 0.578 (inactive) | 2.4 (inactive) | 2.62 | 0.636 (inactive) | -0.0437 | 1.42 | 1.07 | 0.13
